The values that follow come from PubChem BioAssay AID651813 (National Center for Advancing Translational Sciences (NCATS), 2012).

Screen size: about 2,100 compounds; about 1,100 (52%) were called active. Inconclusive results (about 27%) are left out. So high a share suggests a set chosen from earlier hits. The list shows a part of the results. Values without a mark were called inactive. Calls come from the whole dose curve; as a rule, active = well fitted inhibition curve with a large enough effect; inconclusive = small, poorly fitted or top-dose-only effect; inactive = no such curve, though single readings can be large or run the other way.
Potency is the fitted concentration of half-maximal effect.

For this assay, the target named is DNA dC->dU-editing enzyme APOBEC-3G (Homo sapiens) (UniProt Q9HC16). As to the kind of experiment: qHTS for inhibitors of Vif-A3G interactions: Cherry picks counterscreen.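 For max response: max response given as percent of control signal.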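 Note: hits raise yellow fluorescence by blocking Vif-driven A3G-eYFP degradation; nearly all actives have a fitted effect of over 70% in size.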 The conditions noted are these: HeLa A3G-eYFP + Vif (tagged APOBEC3G with the HIV-1 protein that degrades it), eYFP fluorescence, 24 h. The gist of the method: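 HeLa cells stably expressing A3G-eYFP and Vif were treated for 24 h at 37 deg C with compounds at several concentrations; yellow fluorescence (Ex 488 nm, Em 500-530 nm) read by Acumen Explorer, MG132 as positive control.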
DNA dC->dU-editing enzyme APOBEC-3G (Homo sapiens), sequence (Q9HC16 whole entry, looked up): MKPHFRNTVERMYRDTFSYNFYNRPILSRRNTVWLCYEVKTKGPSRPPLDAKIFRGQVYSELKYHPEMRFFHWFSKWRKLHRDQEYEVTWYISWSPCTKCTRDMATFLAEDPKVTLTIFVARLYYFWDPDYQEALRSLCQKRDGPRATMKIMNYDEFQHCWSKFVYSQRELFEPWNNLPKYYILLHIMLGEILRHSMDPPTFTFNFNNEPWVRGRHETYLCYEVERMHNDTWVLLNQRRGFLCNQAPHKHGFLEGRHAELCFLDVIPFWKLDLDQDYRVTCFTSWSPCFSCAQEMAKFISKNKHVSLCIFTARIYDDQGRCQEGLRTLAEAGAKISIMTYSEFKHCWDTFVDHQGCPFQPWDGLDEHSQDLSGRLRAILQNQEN
As to `CCN(CC)c1ccc2cc(-c3nnc(-c4ccccc4)o3)c(=O)oc2c1`, the max response is 49.6%.

Turning to `Oc1sc(C=Nc2ccc(F)cc2)c2ccccc12`, the Potency is 8.2 µM (active).

In the case of `Nc1c(C(=O)Nc2ccc(F)cc2)sc2nc(-c3cccs3)cc(C(F)(F)F)c12`, the Potency was 0.82 µM (active).

In the case of `Cc1cc(C)n(-c2nnc3n2N=C(c2c[nH]c4ccccc24)CS3)n1`, the Potency was 6.27 µM (active).

For the compound `COc1ccc(-c2csc(-c3ccc(O)cc3)n2)cc1`, the Potency was 5.59 µM (active).

`Cc1ccc2[nH]c(C(=O)NN=C3CCCCC3)c(-c3ccccc3)c2c1`: the max response is 4.2%.

As to `COc1cc2ccccc2cc1C(=O)N/N=C/c1cccs1`, the Potency was 1.77 µM (active).

For the compound `N#C/C(=C\c1ccc(N2CCOCC2)o1)C(=O)NCCc1ccccc1`, the Potency was 3.26 µM (active).

For `CC[n+]1cc(C)ccc1/C=C/c1ccc(N(C)C)cc1`, the Potency was 17.7 µM (active).

As for `CC(C)CC[n+]1ccccc1/C=C/c1ccc(N(C)C)cc1`, the Potency was 16.4 µM (active).

As for `CCOC(=O)c1[nH]c(C)c(C(=O)Nc2ccccc2F)c1C`, the Potency is 3.53 µM (active).

For the compound `COc1ccc(OC)c(S(=O)(=O)N/N=C\c2cn(CC(N)=O)c3ccccc23)c1`, the Potency was 15.8 µM (active).

Regarding `O=C(Cn1cnc2c(cnn2-c2ccc(F)cc2)c1=O)NCc1ccco1`, the Potency was 17.7 µM (active).

`C(=C\c1c[nH]c2ccccc12)/c1ccc2ccccc2n1`: the Potency is 16.4 µM (active).

Regarding `CC(C)n1cnc2c(NCc3ccccc3)cc(N[C@H](C)CO)cc21`, the Potency was 15.8 µM (active).

`O=C(CN1c2ccccc2Sc2ccccc21)NNC(=O)Nc1cccc(Cl)c1`: the max response is -25.9%.

`Cc1cc(/C=N/NC(=O)c2cc3ccccc3o2)c(C)n1C`: the max response was -4.16%.

`CCc1ccc(CNC(=O)Cc2ccc(NC(=O)C3=C(C)OCCS3)cc2)cc1`: the Potency was 0.886 µM (active).

Turning to `COc1cc(Cl)c(C)cc1NC(=O)CN1CCN(C(=O)C2CC2)CC1`, the max response is -28.2%.

With `Cc1ccc(C(=O)NC2c3ccccc3-c3ccccc32)cc1`, the Potency was 1.98 µM (active).

Take `COc1ccc(/C=C2/CSC/C(=C/c3ccc(OC)c(OC)c3)C2=O)cc1OC`: the Potency is 5.59 µM (active).

For the compound `O=c1[nH]c2ccccc2nc1/C=C(\O)c1cccs1`, the Potency is 4.61 µM (active).

For `O=C(N/N=C/c1ccc(Cl)cc1)c1cc2c(s1)-c1ccccc1CC2`, the Potency is 7.04 µM (active).

For the compound `O=C(O)c1ccccc1N/N=C/c1c(Sc2nnnn2-c2ccccc2)nc2ccccn2c1=O`, the Potency is 4.44 µM (active).

As to `CN(C)c1ccc(/C=C/c2cnnc3ccccc23)cc1`, the Potency was 20.6 µM (active).

On to `O=Cc1sc(Nc2ccccc2)nc1Cl`, for which the Potency is 20.6 µM (active).

With `C/C(=N\Nc1nc(C)cc(-c2ccccc2)n1)c1ccc(F)cc1`, the max response is -5.07%.

`CC(CC(=O)Nc1ccc2c(c1)c(=O)n(C)n2-c1ccccc1F)c1ccccc1` (stereo not drawn): the Potency is 15.8 µM (active).

Consider `CCCOc1ccc(C(=O)Nc2cccc(NC(=O)c3ccc(Cl)cc3Cl)c2)cc1`, for which the Potency was 16.4 µM (active).

Take `CNc1ccc(/C=C/c2ccnc3ccccc23)cc1`: the Potency is 16.4 µM (active).

As to `CN(C)c1ccc(/C=N/NC(=O)c2cc(-c3ccc4c(c3)OCO4)n[nH]2)cc1`, the Potency is 12.5 µM (active).

In the case of `Cc1cc2nc3c(=O)n(C4CCCCC4)c(=O)[nH]c3nc2cc1N`, the Potency was 7.31 µM (active).

`COc1cc(C=C2C(=O)c3ccccc3C2=O)cc(OC)c1OC`: the max response was -6.19%.

For the compound `O=C(Nc1ccc2c(c1)OCCO2)C(=O)c1c[nH]c2ccccc12`, the Potency was 6.27 µM (active).

On to `COc1ccc(OC)c(NC(=O)Cn2cnc3onc(-c4ccc(Cl)cc4)c3c2=O)c1`, for which the max response was 9.98%.

For the compound `N#CC1=C(N)Oc2ccc3ccccc3c2C1c1cccnc1` (stereo not drawn), the Potency is 6.27 µM (active).

As for `CC(=O)Nc1ccc(S(=O)(=O)N2CCSc3ccccc32)cc1`, the Potency is 4.98 µM (active).

Turning to `CC(/C=N/NC(=O)c1cc(-c2ccccc2)nc2ccccc12)=C\c1ccco1`, the Potency was 2.23 µM (active).

As for `CC1=CN2C(=N)/C(=C/c3ccc([N+](=O)[O-])o3)C(=O)N=C2S1`, the Potency is 17.7 µM (active).

As for `CC(/C=C/c1ccc(N(C)C)cc1)=N\N=C(/N)SC1CC(=O)N(c2ccc(C(=O)O)cc2)C1=O` (stereo not drawn), the max response is -29.3%.

As for `CCOC(=O)c1[nH]c(C)c(C(=O)Nc2ccc(C)cc2C)c1C`, the Potency was 3.96 µM (active).

Turning to `CCN(CC)c1ccc(NC(=O)c2cccc(F)c2)c(C)c1`, the Potency was 4.98 µM (active).

In the case of `COc1cc(/C=C(/C#N)c2nc3ccccc3[nH]2)ccc1OCC(=O)Nc1ccccc1C(C)C`, the Potency is 13 µM (active).

In the case of `COc1ccc(-c2csc(NC(=S)NC(=O)/C=C/c3ccco3)n2)cc1Br`, the Potency is 3.14 µM (active).

As for `CN(C)c1ccc(/C=C/c2ccnc3ccc(Br)cc23)cc1`, the Potency was 2.06 µM (active).

With `CCOc1ccccc1C1NC(=O)c2ccccc2N1` (stereo not drawn), the Potency was 2.5 µM (active).

Consider `CCCOc1ccc(N)cc1N`, for which the max response is -27.6%.

Turning to `O=c1c(Cl)c2oc3ccccc3nc-2c2ccccc12`, the Potency is 10.3 µM (active).

With `Cc1cccc(NC(=O)/C=C/c2ccc([N+](=O)[O-])s2)c1`, the Potency is 14.6 µM (active).

On to `CN(C)c1ccc(/C=C/C(=O)c2c(O)c3ccccc3oc2=O)cc1`, for which the Potency was 1.3 µM (active).

As to `O=C1/C(=C\c2cc([N+](=O)[O-])ccc2O)SC(=S)N1Cc1ccc(Cl)cc1`, the Potency was 18.4 µM (active).

Consider `Cc1cc(-n2c(SCC(=O)Nc3ccc(Br)cc3)nc3n[nH]c(C)c3c2=N)ccc1Cl`, for which the max response is -13.3%.

On to `COc1ccc(OC)c(/C=C/c2nc3ccccc3[nH]c2=O)c1`, for which the Potency is 7.31 µM (active).

As to `Nc1ccc(/C=C/c2cc(Cl)nc3ccccc23)cc1`, the Potency was 20.6 µM (active).

As for `COc1cc(OC)cc(C(=O)N2CC(=O)Nc3ccccc32)c1`, the Potency is 3.53 µM (active).

Consider `CN(C)c1ccc(/C=C(/C#N)C(=O)Nc2nc3c(s2)CCN(Cc2ccccc2)C3)cc1`, for which the Potency is 0.444 µM (active).

As for `CCSc1nc2ccccc2n1C(=O)/C=C/c1ccc(OC)c(OC)c1`, the Potency is 4.98 µM (active).

On to `CN(C)S(=O)(=O)c1ccc(N2CCCC2)c(C(=O)N2CCN(S(=O)(=O)c3ccc(F)c(F)c3)CC2)c1`, for which the max response is 9.68%.

Consider `COc1cc(N2CCCC2)c(OC)cc1/C=C1/NC(=S)NC1=O`, for which the max response is 60.5%.

Take `COc1ccc(S(=O)(=O)Nc2cccc(-c3ccc4nncn4n3)c2)cc1`: the Potency is 4.98 µM (active).

Take `CCn1nc(-c2ccccc2)c2nc3ccccc3nc21`: the Potency was 23.1 µM (active).

Consider `O=C1CC(c2cc(Br)ccc2F)c2cc3c(cc2N1)CCC3` (stereo not drawn), for which the Potency was 1.4 µM (active).

As to `Oc1ccc(C2=NNC(=NCc3ccc4c(c3)OCO4)SC2)c(O)c1`, the Potency was 7.9 µM (active).

With `CN(C)CCCN(C(=O)/C=C/c1cccs1)c1nc2ccc(F)cc2s1`, the max response is -22.2%.

`CC1C/C(=N\NC(N)=S)c2cc(Cl)ccc2S1` (stereo not drawn): the max response was -16.7%.

Regarding `N#CCC(=O)N/N=C/c1ccc(N2N=C(c3ccccc3)CC2c2ccccc2)cc1` (stereo not drawn), the Potency was 16.4 µM (active).

On to `COc1ccc(OC)c(C2CC(=O)c3c([nH]c(C(=O)OCC4CCCO4)c3C)C2)c1` (stereo not drawn), for which the Potency is 5.59 µM (active).

For the compound `Cc1cc(NC(=O)CSc2nc(-c3cccs3)nc3ccccc23)no1`, the Potency was 3.53 µM (active).

On to `Cc1ccc(C2NC(=O)c3ccccc3N2)s1` (stereo not drawn), for which the Potency was 12.5 µM (active).

`CC(=O)Nc1sc(/C(C#N)=C/c2ccc(Cl)c(Cl)c2)nc1-c1ccc(C)cc1`: the Potency was 0.731 µM (active).

For `CN(C)c1ccc(/C=C2\C(=N)N3N=C(CC(=O)N4CCCCC4)SC3=NC2=O)cc1`, the Potency is 4.61 µM (active).

Consider `O=C(O)CSc1cc(NS(=O)(=O)c2cccc([N+](=O)[O-])c2)c2ccccc2c1O`, for which the max response is -17.9%.

As to `Cc1nc(C)c(C(=O)OCC(=O)Nc2ccccc2SCC#N)s1`, the Potency is 15.8 µM (active).

`CC(=O)c1cccc(NC(=O)/C=C/c2ccc([N+](=O)[O-])s2)c1`: the Potency was 10.3 µM (active).

As to `CCCC(=O)NC1=C(Cl)C(=O)c2ccccc2C1=O`, the max response was 62.1%.

On to `O=S(=O)(Nc1nc2ccccc2nc1OCC(F)(F)F)c1cccs1`, for which the max response was -0.0016%.

With `COc1ccc(C2=NOC(C(=O)NCc3ccc(F)cc3)C2)cc1OC` (stereo not drawn), the Potency is 1.12 µM (active).

With `N#C/C(N=Nc1ccccc1O)=N\Nc1ccccc1O`, the Potency was 16.4 µM (active).

`Cc1cc(/C=C2\SC(=S)N(C)C2=O)c(C)n1-c1ccc(O)cc1`: the Potency was 20.6 µM (active).

As to `COc1cc(/C=C2\C(=N)N3N=C(S(C)(=O)=O)SC3=NC2=O)ccc1OC(=O)c1ccco1`, the max response was 53.1%.

Turning to `COc1ccc(C(=O)c2sc3nc4c(c(C(F)(F)F)c3c2N)CN(C(C)=O)CC4)cc1OC`, the Potency is 18.4 µM (active).

For `CCOC(=O)c1c(C)sc(-c2c(-c3ccccc3)[nH]c3[nH]c(=O)[nH]c(=O)c23)c1O`, the Potency was 18.4 µM (active).

For `N#Cc1c(C(F)(F)F)cc(-c2cccs2)nc1SCC(=O)Nc1cccc(Cl)c1`, the max response was -23.7%.

For `Cc1ccc(C2C(C(=O)c3cccs3)=C(O)C(=O)N2c2nnc(C)s2)cc1` (stereo not drawn), the Potency is 19.8 µM (active).

Take `COc1cc(/C=C2\SC(=S)N(Nc3ncc(C(F)(F)F)cc3Cl)C2=O)ccc1O`: the Potency was 20.6 µM (active).

On to `Nc1c(C(=O)C2CC2)sc2nc(-c3cccs3)cc(C(F)(F)F)c12`, for which the Potency was 0.461 µM (active).

In the case of `COc1cc(N2CCCC2)c(OC)cc1/C=C(/C#N)c1ccc(F)cc1`, the Potency is 8.2 µM (active).

With `COc1cc(C2Nc3ccc4ncccc4c3C3=C2C(=O)CCC3)cc(OC)c1O` (stereo not drawn), the Potency was 11.2 µM (active).

Consider `O=CNc1ccc2c3c(cccc13)-c1ccccc1-2`, for which the Potency was 11.2 µM (active).

For `CCCCN1C(=O)/C(=C/C=C2/CC(C)(C)CN2C)SC1=S`, the max response is 54.7%.

`COc1cc(C(=O)Nc2ccc3ccccc3c2)cc(OC)c1OC`: the Potency was 1.58 µM (active).

Consider `COc1ccccc1CCC(=O)Nc1ccc2c(c1)c(=O)n(C)n2-c1cccs1`, for which the Potency was 3.53 µM (active).

Regarding `CCN1CCc2nc3sc(C(=O)c4ccccc4)c(N)c3cc2C1`, the Potency is 18.4 µM (active).
